Screening results from PubChem.
This excerpt belongs to a sample that is enriched for hits.
ALOX12 inh – ALOX12 (human) lipoxygenase inhibition | P18054 | purified 12hLO, xylenol orange hydroperoxide absorbance | Potency, µM (series often up to 108 µM), hits mostly inhibitors | 1.1% of 580,000 active | AID 1671190
Target sequence (P18054 whole entry, looked up): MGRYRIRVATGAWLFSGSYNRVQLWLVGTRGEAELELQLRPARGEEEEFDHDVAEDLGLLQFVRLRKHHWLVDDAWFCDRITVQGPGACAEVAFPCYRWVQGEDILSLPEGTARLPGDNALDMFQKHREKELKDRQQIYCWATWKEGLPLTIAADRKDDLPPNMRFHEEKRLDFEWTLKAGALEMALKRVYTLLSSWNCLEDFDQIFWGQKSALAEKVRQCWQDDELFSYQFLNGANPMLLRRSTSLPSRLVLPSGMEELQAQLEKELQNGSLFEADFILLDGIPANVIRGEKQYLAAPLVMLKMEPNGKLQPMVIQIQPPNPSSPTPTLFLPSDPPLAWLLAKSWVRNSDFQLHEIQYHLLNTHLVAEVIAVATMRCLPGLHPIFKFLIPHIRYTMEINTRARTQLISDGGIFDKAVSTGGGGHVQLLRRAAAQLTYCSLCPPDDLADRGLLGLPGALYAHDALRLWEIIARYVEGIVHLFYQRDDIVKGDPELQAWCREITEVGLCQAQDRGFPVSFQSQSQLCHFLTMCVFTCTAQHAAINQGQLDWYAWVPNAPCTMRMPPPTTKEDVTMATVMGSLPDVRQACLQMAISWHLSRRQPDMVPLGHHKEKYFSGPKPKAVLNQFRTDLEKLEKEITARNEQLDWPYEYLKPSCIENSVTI
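Hydroperoxide product was detected by ferrous iron/xylenol orange as the 573 to 405 nm absorbance ratio. Arachidonic acid at 40 uM (final) was turned over for 30 min at room temperature by 150 nM human 12hLO, pH 7.0 Hepes buffer, after 15 min compound preincubation.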
HT1080 IDH1KD tx – toxicity to HT-1080 IDH1 knockdown cells (counter line); HT-1080 IDH1 knockdown viability, ATP luminescence, 48 h; Potency, µM (top dose mostly 46.1 µM), most hits filed as cytotoxic; 2% of 360,000 active
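Knockdown cells (IDH1KD HT-1080) received compounds 2 h after plating at 750 cells/well and were kept 48 h at 37 °C in 5% FBS RPMI. A CellTiter-Glo luminescence read gave % activity for curve fitting.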
TDP1 cell noCPT – qHTS for Inhibitors of human tyrosyl-DNA phosphodiesterase 1 (TDP1): qHTS in cells in absence of CPT | DT40 Tdp1-/- hTDP1 cells, no CPT, ATP luminescence, 48 h | Potency, µM (titrated, usually from 46.2 µM), hits mostly inhibitors | 15% of 420,000 active; note: nearly all actives have a fitted effect of over 55% in size
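Stably hTDP1-transfected Tdp1-null chicken DT40 cells were treated with library compounds minus camptothecin and grown for at least 48 hr at 37 °C, after which cellular ATP was quantified by luminescence.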
TDP1 cell CPT – DT40-hTDP1 cell growth loss with CPT | chicken DT40 Tdp1-/-;hTDP1 cells + 20 nM CPT, ATP luminescence, 48 h | AID 686979 | 12% of 420,000 active | Potency, µM (highest dose often 46.2 µM), usual class: inhibitors; note: nearly all actives have a fitted effect of over 55% in size
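Chicken DT40 Tdp1-/- cells complemented with human TDP1, 400 cells/well, exposed to compounds plus 20 nM camptothecin for at least 48 h at 37 C; viability read as ATP content by CellTiter-Glo luminescence.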
HT1080NT lethal – kills 2HG-producing HT-1080-NT fibrosarcoma cells; HT-1080-NT fibrosarcoma viability, CellTiter-Glo ATP luminescence, 48 h; Potency, µM (series often up to 46.1 µM), most hits filed as cytotoxic; 1.6% of 360,000 active;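 note: NT is the 2HG producing partner of a matched IDH1 knockdown line; nearly all actives have a fitted effect of over 55% in size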
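HT-1080-NT; 750 cells/well; 5% FBS RPMI; 48 h compound, 37 degrees C; CellTiter-Glo luminescence; curve fitting and curve-class assignment.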
IL-1B inflam inh – inhibitors of inflammasome signaling (IL-1 beta secretion) | AID 743279 | THP-1 LPS/ATP IL-1B secretion, AlphaLISA, 16 h; hits give low values | activity change, % at 57.5 µM | 4.7% of 360,000 active; in the data active = activity change below about -50%; inconclusive = mostly about -30% to -49%
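THP-1 cells pretreated 1 hr with compounds (up to 57.5 uM final), then stimulated with LPS (250 ng/mL final) plus ATP (1.25 mM final); secreted IL-1B measured by AlphaLISA after 16 hr, decreased signal indicating inhibition.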
Each line names hits and unclear results; the compound was inactive in the other large screens. Unless noted, calls come from the whole dose curve; as a rule, active = well fitted curve in the direction sought with a large enough effect; inconclusive = small, poorly fitted or top-dose-only effect, or another doubt; inactive = no such curve, though single readings can be large; an effect the other way counts as inactive or inconclusive.

CCN(CC)S(=O)(=O)c1ccc(N=NC2=C(O)CCCC2=O)cc1	none
COc1ccc(CCC(=O)NCc2ccccc2OC)cc1	none
CCN1C(=O)[C@H]2[C@@H](c3ccc(-c4cccc(Cl)c4)cc3)N[C@@](C)(C(=O)OC)[C@H]2C1=O	ALOX12 inh inconclusive, TDP1 cell noCPT 13µM, TDP1 cell CPT 16µM
COc1ccc(CN2C[C@H]3CN(Cc4ccc5c(c4)OCCO5)CCN3C2=O)cc1	none (no result: HT1080 IDH1KD tx, TDP1 cell noCPT, TDP1 cell CPT, HT1080NT lethal, IL-1B inflam inh)
CCCCCCN1C[C@@H](n2cc(-c3ccc(F)cc3)nn2)[C@H](O)C[C@@H]1c1ccc(Cl)cc1	TDP1 cell noCPT 11.6µM, TDP1 cell CPT 11.6µM
Cc1cccc(/C=N/Nc2cc(N3CCOCC3)nc(N3CCOCC3)n2)c1	HT1080 IDH1KD tx inconclusive, TDP1 cell noCPT 16µM, TDP1 cell CPT 3.3µM, HT1080NT lethal inconclusive, IL-1B inflam inh -78
CCC(=O)OCOc1ccc(/C=C2/CCC(CN(C)C)C2=O)cc1 (stereo not drawn)	ALOX12 inh 35.5µM, HT1080 IDH1KD tx 16.4µM, TDP1 cell noCPT 2.91µM, TDP1 cell CPT 2.31µM, HT1080NT lethal inconclusive
CCn1c(=O)c(C(=O)NCc2ccccc2)c(O)c2ccccc21	TDP1 cell noCPT inconclusive
COc1ccc(C(c2nnnn2CCc2ccccc2)N2CCN(C)CC2)cc1OC (stereo not drawn)	none
COc1ccc(OC)c(S(=O)(=O)Nc2cccc3c(O)cccc23)c1	ALOX12 inh inconclusive, TDP1 cell noCPT inconclusive, TDP1 cell CPT 20.6µM
CN(C)CCNC(=O)c1onc(CSc2ccc(F)c(F)c2)c1C(=O)NCCN(C)C	TDP1 cell noCPT 16.4µM, IL-1B inflam inh inconclusive
COC(=O)c1ccc(C(=O)NC2CCCc3c2cnn3-c2ccc(C)c(C)c2)cc1 (stereo not drawn)	HT1080 IDH1KD tx 23.1µM, TDP1 cell noCPT 1.03µM, TDP1 cell CPT 1.3µM, HT1080NT lethal 14.6µM
N#C/C(=C\c1ccc(-c2ccc(C(=O)O)cc2)o1)C(=O)NCC1CCCO1 (stereo not drawn)	none (no result: ALOX12 inh)
O=C(CC1SC(=O)NC1=O)Nc1ccc(Cl)cc1 (stereo not drawn)	TDP1 cell noCPT 9.2µM, TDP1 cell CPT 3.26µM
Oc1ccc2ccccc2c1C=NNc1ccccn1	HT1080 IDH1KD tx inconclusive, TDP1 cell noCPT 4.6µM, TDP1 cell CPT 3.3µM, HT1080NT lethal inconclusive
CCOc1ccccc1NC(=O)COC(=O)c1ccccc1SCC(=O)N1CCCC1	TDP1 cell noCPT 16.4µM, TDP1 cell CPT inconclusive
CCOC(=O)c1cc(-c2ccc(F)cc2)n(CCC(=O)NC2CCCCC2)c1C	TDP1 cell noCPT 15µM, TDP1 cell CPT 15µM (no result: HT1080 IDH1KD tx, HT1080NT lethal, IL-1B inflam inh)
Cc1nnc2c(N3CCN(c4ccccc4)CC3)nc3ccc(C(=O)c4ccccc4)cc3n12	none (no result: HT1080 IDH1KD tx, HT1080NT lethal, IL-1B inflam inh)
COc1ccc(NC(=O)CN(C)S(=O)(=O)c2ccc3c(c2)CCCN3C(C)=O)cc1Cl	TDP1 cell noCPT 21µM, TDP1 cell CPT inconclusive (no result: HT1080 IDH1KD tx, HT1080NT lethal, IL-1B inflam inh)
CC(=O)N1CCC([C@@H]2CN(Cc3ccc(C#N)cc3)C[C@H]2CO)CC1	none (no result: HT1080 IDH1KD tx, TDP1 cell noCPT, TDP1 cell CPT, HT1080NT lethal, IL-1B inflam inh)
CCOc1ccccc1NC(=O)CSc1cn(CC(=O)N2CCCCCC2)c2ccccc12	TDP1 cell noCPT 25.9µM, TDP1 cell CPT inconclusive (no result: HT1080 IDH1KD tx, HT1080NT lethal, IL-1B inflam inh)
Cc1c(NCC(=O)Nc2ccccc2C(C)C)cccc1C(=O)N1CCc2sccc2C1	none (no result: HT1080 IDH1KD tx, TDP1 cell noCPT, TDP1 cell CPT, HT1080NT lethal, IL-1B inflam inh)
COc1cc(O)c(NC(C)=O)c2nonc12	none
COc1ccccc1CNC(=O)CCSCc1cccc(Cl)c1	IL-1B inflam inh -72
Cc1cccc(NC(=O)Cn2c(N3CCC(C)CC3)nc(C)cc2=O)c1	none (no result: HT1080 IDH1KD tx, TDP1 cell noCPT, TDP1 cell CPT, HT1080NT lethal, IL-1B inflam inh)
CC1CCCCN1CCCNC(=O)c1sc2ncccc2c1-n1cccc1 (stereo not drawn)	none (no result: HT1080 IDH1KD tx, HT1080NT lethal, IL-1B inflam inh)
Oc1ccccc1-c1cc(-c2ccccc2)n[nH]1	ALOX12 inh inconclusive, TDP1 cell noCPT inconclusive, TDP1 cell CPT inconclusive
Cc1ccc(-c2c[n+]3c(n2-c2ccccc2)CCC3)cc1	HT1080 IDH1KD tx inconclusive, TDP1 cell noCPT 0.65µM, TDP1 cell CPT 1.2µM, HT1080NT lethal inconclusive, IL-1B inflam inh -53
